Mot1-301 SUMO: inhibitors of SUMOylation pathway: yeast Mot1-301 growth rescue | S. cerevisiae Mot1-301 growth rescue, ATP luminescence, 38.5C; percent above DMSO median, 100 means doubled | growth rescue, % at 18.8 µM | 320,000 compounds, 1% hits;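 active = every valid replicate shows activation above 250% relative to neutral control wells; inactive = the rest, any valid replicate at or below 250%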;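 also: OY570 slx delta 5 strain wells were the positive control but not used for scaling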
HIF activator: HIF pathway transcriptional activation. activation, % at 7.5 µM (by protocol). 300,000 compounds, 0.32% hits. U2OS HRE-luciferase reporter, luminescence; normalized: DMSO 0%, desferrioxamine 100%;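 active = mean activation of at least 10% of the iron chelator positive control signal, with at least half of replicates also reaching 10%; inconclusive = mean and replicate majority disagree about reaching 10%; inactive = mean and most replicates under 10%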
AI-2 QS mod: modulates the Vibrio harveyi AI-2 quorum sensing system; 300,000 compounds, 0.4% hits; activity change, % at 7.5 µM; Vibrio harveyi JMH597 AI-2 luminescence/OD600 ratio, 9 h; hits give low values; strain lacks LuxN and CqsS sensors; 0 = neutral-control median; in the data active = activity change below about -75%, passing the limit was not always enough; inconclusive = no clear call, values can overlap the other calls;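 also: luminescence divided by OD600 gain over 9 h not by final OD600 alone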
ALR inh: blocks human ALR sulfhydryl oxidase activity; purified ALR, DTT oxidation, H2O2 HRP-luminol luminescence; 290,000 compounds, 3.8% hits; P55789; inhibition, % (test concentration not listed);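 active = mean replicate inhibition above about 79%, with every replicate also reaching it, limit read from the data; inconclusive = only one of the two criteria met; inactive = mean below limit and not every replicate reaching it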
Target sequence (P55789 whole entry, looked up): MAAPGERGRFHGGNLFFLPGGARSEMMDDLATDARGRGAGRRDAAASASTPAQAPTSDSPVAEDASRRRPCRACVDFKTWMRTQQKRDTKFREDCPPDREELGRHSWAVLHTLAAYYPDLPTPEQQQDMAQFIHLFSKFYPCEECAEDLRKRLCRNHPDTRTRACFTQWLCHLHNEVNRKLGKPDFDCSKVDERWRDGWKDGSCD
* hit, by the source's call; ? = inconclusive; nt = no result shown; + = active, no number. A selection: hits, their analogues and other compounds. The true share with any hit is near 4.8%.

SMILES | Mot1-301 SUMO | HIF activator | AI-2 QS mod | ALR inh
COc1cc(OC)cc(-c2c(-c3cccs3)c3cc(-c4ccc(N(C)C)nc4)ccc3n2C)c1 | 1 | nt | nt | -4
O=C(N/N=C/c1cccn1-c1cccc(C(=O)O)c1)Nc1ccccc1 | -2 | -52 | 24 | 97*
COc1ccc(S(=O)(=O)N2CCN(C)CC2)cc1NC(=O)c1ccccc1 | -4 | 0 | 25 | -2
COc1ccc(CCNC(=O)CSC(=O)c2ccccc2)cc1OC | 4 | 0 | 14 | 99*
S=c1[nH]nc(-c2c[nH]c3ccccc23)o1 | -2 | 0 | 0 | 98*
COc1ccc(N2CCN(C(CNC(=O)c3ccc4c(c3)OCO4)c3cccnc3)CC2)cc1 (configuration not stated) | -11 | 0 | 12 | 97*
O=C(C1=C(O)C(=O)N(c2ccccc2)C1c1ccc([N+](=O)[O-])cc1)c1cccs1 (configuration not stated) | -4 | 0 | 1 | 89*
CC(C)[C@H](NC(=O)c1ccccc1)C(=O)OCC(=O)c1ccccc1F | 47 | 0 | 24 | 88*
COc1cccc(C(=O)Nc2nnc(-c3ccc(Cl)cc3)o2)c1 | 35 | 1 | -87* | 1
CCCCc1ccc(NC(=O)CC(C)=O)cc1 | -9 | 0 | 16 | 21
Cc1ccc(NC(=O)CCN2C(=O)OC(C)(C)C2(C)O)cc1 (configuration not stated) | 826 | 0 | 19 | -2
COc1cccc(Nc2c(F)c(F)c(F)c(F)c2C(=O)O)c1 | -9 | 0 | 17 | 99*
CC(C)Oc1ccccc1/C=N/n1nnnc1N | -6 | 0 | -1 | -2
Cc1cc(Cl)cc(C)c1OCCCCN1CCOCC1 | 283* | 0 | 10 | -10
Nc1ccc(N2CCN(C(=O)c3ccco3)CC2)cc1 | 8 | 0 | 35 | 99*
Oc1cccc(/C=N/Nc2cc(N3CCOCC3)nc(N3CCOCC3)n2)c1 | 15 | 0 | 7 | 73
C=C(C)COc1ccc(-c2nc(N)ncc2-c2ccc(Cl)cc2)c(O)c1 | -14 | 0 | 9 | -19
COc1ccc(CC(=O)Nc2nc3ccc(F)cc3s2)cc1S(=O)(=O)N1CCOCC1 | -14 | 1 | 5 | 99*
Cc1ccc(/C=N/n2c(-c3ccccc3)n[nH]c2=S)cc1 | -13 | 0 | 23 | -6
Cc1cccnc1NC(=O)c1ccc2c(c1)NC(=O)C(C)S2 (configuration not stated) | 1 | 0 | 17 | 1
Cc1ccc(NC(=O)CC2(CC(=O)O)CCCC2)c(C)c1 | 25 | -1 | 26 | nt
O=C(NCCCl)C1Cc2c(ccc3ccccc23)O1 (configuration not stated) | + | 0 | -7 | -123
N#CC1=C(N)NC(SCC(=O)Nc2ccc(Br)cc2)=C(C#N)C12CCCCC2 | 17 | 0 | 13 | 97*
COc1ccc(/C(C)=N/NC(=S)NCCc2ccccc2)c(O)c1 | 16 | 0 | 50 | nt
Cc1noc(C)c1S(=O)(=O)N1CCC(C(=O)N2CCC(C)CC2)CC1 | 304 | -3 | 28 | -2
SMILES | Mot1-301 SUMO | HIF activator | AI-2 QS mod | ALR inh
C/C(=N\NC(=O)c1ccc(O)cc1)c1ccc2c(c1)Nc1ccccc1S2 | 32 | 1 | 23 | 99*
Oc1ccc(N2CCN(Cc3nc4ccccc4[nH]3)CC2)cc1 | 2 | -2 | nt | 99*
O=C(Cn1c(=O)n(-c2cccc(C(F)(F)F)c2)c(=O)c2sccc21)NCC1CCCO1 (configuration not stated) | -3 | 0 | 6 | nt
CC(=O)c1ccc(N2CCN(Cc3nc4ccccc4[nH]3)CC2)cc1 | 5 | 0 | 2 | nt
O=C(CSC1=NNC(c2ccccn2)S1)Nc1cccc(Cl)c1 (configuration not stated) | 157 | 2 | 31 | 70
Cc1ccc(-c2nc3ncccn3c2Nc2ccc3c(c2)OCO3)o1 | 6 | -14 | 16 | 99*
Cc1cc(NS(=O)(=O)c2ccc(NC(=O)CSc3nc4ncc(Br)cc4[nH]3)cc2)nc(C)n1 | -18 | 0 | 16 | 99*
O=C(NCc1cccc(F)c1)c1ccc2nc(N3CCOCC3)sc2c1 | -22 | 0 | 1 | -3
O=C(CSCc1nc2c(nnn2Cc2ccc(F)cc2)c(=O)[nH]1)Nc1cccc(C(F)(F)F)c1 | 136 | 1 | 31 | 96*
COc1ccc(/C=N/NC(=O)c2cccc(S(=O)(=O)N3CCCC3)c2)cc1O | 1 | nt | nt | 97*
O=C(CN1CCOc2ccccc21)NCc1ccc(F)cc1 | 10 | 0 | 13 | 98*
CN1c2ccccc2C(O)=C(C(=S)Nc2ccccc2)S1(=O)=O | 0 | 0 | 15 | 48
CCOC(=O)c1c(NC(=O)CSC(=S)N2CCOCC2)sc(C)c1C | 20 | 0 | 15 | 98*
CCC(Oc1ccccc1)C(=O)Nc1ncc([N+](=O)[O-])s1 (configuration not stated) | -17 | 1 | 24 | 97*
COC(C(=O)N/N=C/c1ccc(OCC(=O)N2CCOCC2)cc1)c1ccccc1 (configuration not stated) | 1 | -1 | 5 | nt
CCOc1cc(CNc2cccc3[nH]c(C)nc23)ccc1OC | -11 | -2 | 7 | 98*
COc1ccc(N2CCN(CC(O)COC(c3ccc(F)cc3)c3ccc(F)cc3)CC2)cc1 (configuration not stated) | -14 | 2 | 8 | 23
N#CCC(=O)Nc1ccc(C(=O)OCC(=O)N2CCCC2=O)cc1 | -3 | -1 | 15 | 99*
O=S(=O)(NCCC1=CCCCC1)c1cccc2nsnc12 | nt | 0 | 22 | nt
O=C(NCC(c1ccco1)N1CCc2ccccc2C1)c1cccc(Br)c1 (configuration not stated) | 6 | 2 | 10 | -3
N#Cc1c(NC(=O)c2cnccn2)sc2c1CCCC2 | -13 | 6 | 12 | 98*
Cc1ccc2c(c1)C1(C(=O)N2)N2CCCC2C(C(=O)c2ccc3ccccc3c2)C12C(=O)Nc1ccccc12 (configuration not stated) | 10 | nt | 8 | nt
Cc1ccc2c(c1)N(CC(=O)NCCC1=CCCCC1)C(=O)c1cccnc1O2 | -6 | 0 | 5 | -9
CCOC(=O)/C(=C/C=C1\Sc2ccccc2N1CC)C(C)=O | 2 | 1 | 7 | 88*
CC1CCN(CCCn2c(=S)[nH]c3ccc(N4CCOCC4)cc3c2=O)CC1 | -11 | 0 | 0 | 85*
CCOc1cc2[nH]c(=S)n(CC3CCCO3)c(=O)c2cc1OCC (configuration not stated) | 12 | 0 | 7 | 95*
CN(CC(=O)Nc1ccc(F)cc1)CC(=O)NC1CCCCC1 | -5 | nt | nt | 0
O=C(NC(=S)N1CCN(c2ccccc2)CC1)c1ccccc1 | -10 | 0 | 8 | ?
